NR3A LBD binder: binders of NR3A ligand-binding domain, primary screen, biophysical, differential scanning fluorimetry, uHTS. Tm shift relative to glycine control, % at 25 µM. Glutamate receptor ionotropic, NMDA 3A (GRIN3A) ligand-binding domain. AID 1259313, 2017. hit rate 2.5% among 340,000. NR3A LBD differential scanning fluorimetry, Tm shift; 0% = protein alone, 100% = glycine-bound protein;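 active = melting temperature shift of at least 10% of the positive control shift, at one fixed dose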
TPT1 inh: Candida albicans TPT1 enzyme inhibitors, primary screen, biochemical, fluorescence polarization; inhibition, % at 5 µM; recombinant caTPT1, FP RNA substrate dephosphorylation; hit rate 0.81% among 300,000; tRNA 2'-phosphotransferase TPT1 (Candida albicans SC5314);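 active = inhibition above the mean of all tested compounds plus 3 SD, set per screening campaign, cut at about 24% in these data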;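 also: plate controls were DMSO alone for no effect and ferristatin control at 100 nM for full effect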
ZTA DNA inh: counter-screen for EBNA-1 inhibitors: inhibitors of Epstein-Barr virus ZTA. inhibition, % at 11 µM. hit rate 0.15% among 320,000. P03206. ZTA-DNA binding, fluorescence polarization. AID 2234; in the data active = inhibition above about 33%
Target sequence (P03206 whole entry, looked up): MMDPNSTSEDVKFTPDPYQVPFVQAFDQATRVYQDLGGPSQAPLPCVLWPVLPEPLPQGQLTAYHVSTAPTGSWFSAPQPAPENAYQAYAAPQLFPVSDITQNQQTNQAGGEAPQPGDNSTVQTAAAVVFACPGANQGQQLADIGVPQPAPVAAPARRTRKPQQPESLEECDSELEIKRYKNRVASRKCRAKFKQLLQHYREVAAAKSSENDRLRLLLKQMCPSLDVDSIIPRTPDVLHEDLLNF
EBNA-1 inh: EBNA-1 DNA-binding inhibitors, primary screen, biochemical, fluorescence polarization. inhibition, % at 14.8 µM. hit rate 0.34% among 300,000. AID 1950, 2009; in the data active = inhibition above about 28%
dFosB activator: activators of delta FosB homodimer, primary screen, biochemical, fluorescence polarization, TAMRA-CDK5 oligo, single point; Protein FosB (Mus musculus), P13346; purified delta FosB; percent of positive-control signal above neutral wells; activation, % at 25 µM; hit rate 0.99% among 340,000; AID 493131, 2011;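 active = mean activation above about 17%, with every replicate also reaching it, limit read from the data, passing the limit was not always enough; inconclusive = only one of the two conditions met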
Target sequence (P13346 whole entry, looked up): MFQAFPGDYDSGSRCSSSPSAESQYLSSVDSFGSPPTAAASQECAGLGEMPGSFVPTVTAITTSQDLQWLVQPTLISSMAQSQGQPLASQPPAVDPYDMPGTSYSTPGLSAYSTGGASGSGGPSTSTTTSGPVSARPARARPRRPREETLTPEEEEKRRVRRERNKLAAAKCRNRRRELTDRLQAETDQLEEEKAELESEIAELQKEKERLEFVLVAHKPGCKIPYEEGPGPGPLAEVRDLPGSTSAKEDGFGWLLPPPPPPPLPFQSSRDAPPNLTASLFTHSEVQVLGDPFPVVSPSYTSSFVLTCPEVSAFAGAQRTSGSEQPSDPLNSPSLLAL
Rpn11 block: Rpn11 (PSMD14) deubiquitinase inhibitors, primary screen, biochemical, fluorescence polarization, uHTS. human 26S proteasome, Ub4-pepOG fluorescence polarization; 20S core pre-blocked with epoxomicin. inhibition, % at 20 µM. 26S proteasome non-ATPase regulatory subunit 14 (Homo sapiens), O00487. AID 588493, 2011. hit rate 0.59% among 360,000;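 active = inhibition at 20 µM, scaled to each plate's controls, above about 33%, limit read from the data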
Starred values were filed as active, the others as inactive; ? = inconclusive; . = no result given. This is a sample that favours compounds with a hit; in the whole collection about 4.5% have one here.

SMILES | NR3A LBD binder | TPT1 inh | ZTA DNA inh | EBNA-1 inh | dFosB activator | Rpn11 block
Cc1ccc(Nc2nnc(SCC(=O)c3ccc(O)cc3O)s2)cc1 | 25.9* | 0.9 | -2.2 | -5.5 | -3.1 | -7.1
Cc1cc(C)n(CC(=O)N2CCCC(C(=O)c3cccc(OC(C)C)c3)C2)n1 (stereo unspecified) | -1.1 | 1.6 | 6.3 | 6.1 | 1.5 | 1.1
O=C(O)c1ccc(NC(=O)c2cccc(NC(=O)c3cccs3)c2)cc1 | -9.6 | 1.8 | -8.5 | 4.7 | -8.0 | -6.9
COc1cccc(Cn2nnc(C(=O)NCc3ccc4c(c3)OCO4)c2N)c1 | -1.3 | -1.0 | 0.2 | 9.8 | -5.2 | -3.4
Cc1cc(C)nc(SC(C)CNS(=O)(=O)c2ccccc2)n1 (stereo unspecified) | 0.9 | -1.5 | -2.8 | 1.2 | -0.3 | -0.5
CCN1C(=O)[C@H]2[C@@H](c3ccc(-c4ccc(C(C)=O)cc4)cc3)N[C@@](Cc3ccccc3)(C(=O)OC)[C@H]2C1=O | -2.6 | -2.8 | -8.9 | 6.5 | -6.8 | -4.9
Cc1ccccc1CN1CCNC(=O)C1CC(=O)NCCN1CCCCC1=O (stereo unspecified) | 11.1* | -8.1 | -3.3 | 10.0 | 2.8 | -5.4
O=C(Nc1ccc2oc(-c3ccccc3Cl)nc2c1)c1cncc(Br)c1 | 11.6* | -0.9 | -1.9 | -2.8 | 64.0* | 2.0
COc1ccc(Cl)cc1-c1cc(C(=O)NCc2ccc(C(F)(F)F)cc2)[nH]n1 | . | . | . | . | . | 1.6
CCOc1cc(C(N)=O)cc(Cl)c1OCC | -3.5 | -0.5 | -6.1 | -12.1 | 0.8 | 4.4
O=C(CSc1ccc(C(F)(F)F)cc1[N+](=O)[O-])Nc1ccc2ccccc2c1 | 34.5* | 0.6 | 9.1 | 4.7 | -1.8 | -10.8
COc1ccc(CC(=O)N2CCc3cc(OC)c(OC)cc3C2O)cc1OC (stereo unspecified) | 10.3* | 1.1 | -0.7 | 3.7 | -5.1 | -4.2
Cc1ccc(SCC(=O)O/N=C(\N)c2cccc([N+](=O)[O-])c2)cc1 | 2.0 | -3.0 | -15.2 | 11.3 | -7.5 | 5.1
COc1ccc(C)cc1S(=O)(=O)N(C)CC(=O)N1CCN(c2ccccc2)CC1 | 0.0 | -2.9 | 2.2 | -2.9 | 1.3 | -2.8
COc1ccc(CC2(C)OC(c3ccc(Cl)cc3)=NN2C(C)=O)cc1 (stereo unspecified) | 13.4* | 0.3 | 14.1 | 15.3 | 0.2 | -3.8
CC[N+](CC)(CC)CCCCOc1ccc2c(c1)C(=O)c1cc(OCCCC[N+](CC)(CC)CC)ccc1-2 | -1.4 | 1.7 | 4.2 | 10.8 | 55.1* | 9.5
COc1ccc(/C=N/N2CCN(c3ccc(Cl)cc3)CC2)cc1O | 4.6 | -2.4 | -15.1 | -6.3 | -7.5 | 10.8
COc1ccccc1CNC(=O)c1nccnc1CO | -0.4 | . | . | . | -2.4 | -3.3
Cc1[nH]n(C(N)=S)c(=O)c1N=Nc1cc(-c2ccc(Br)cc2)[nH]n1 | 24.2* | -1.4 | -0.4 | 3.3 | -4.8 | 8.5
COc1ccc(C2=NOC(Cn3nc(-c4ccccc4)cc3C(=O)NCc3cccs3)C2)cc1 (stereo unspecified) | -5.2 | . | . | . | 1.4 | -0.7
Cc1ccc(NC(=O)O/N=C/c2ccc(N(C)C)cc2)cc1 | 18.6* | 2.2 | 3.7 | 7.2 | 4.5 | -1.3
CC(=O)c1ccc(OCC(=O)NC2CCCN(Cc3ccccc3F)C2)cc1 (stereo unspecified) | 0.2 | . | . | . | -14.9 | -3.8
CCN(CC)S(=O)(=O)c1ccc(C(=O)NCCOC(=O)c2ccc(F)cc2F)cc1 | 19.0* | -2.5 | -9.1 | 8.0 | -6.3 | -5.2
Cc1ccccc1NC(=O)Cc1nnc(SCC(=O)NC2CCCC2)n1C | -0.7 | 2.3 | -1.4 | 3.6 | 4.0 | -0.2
O=C(c1ccccc1)c1nn(-c2ccc(Cl)cc2)c(=O)cc1C(F)(F)F | -0.9 | 1.6 | 13.9 | 7.9 | -6.1 | 0.8
SMILES | NR3A LBD binder | TPT1 inh | ZTA DNA inh | EBNA-1 inh | dFosB activator | Rpn11 block
CN(C)CCNC(=O)C(=O)c1c(-c2ccccc2)cc2ccccn12 | 242.5* | -1.5 | 12.4 | -8.4 | -3.4 | -2.9
C=CCn1c(Cc2cccs2)nnc1SCC(=O)c1ccc2ccccc2c1 | 15.7* | -0.1 | 3.7 | 1.8 | -17.3 | 5.6
Cc1cc(Cl)c(OCCOCCN2CCN(C)CC2)c(Br)c1 | 0.0 | -0.3 | -8.4 | 7.8 | 4.8 | 0.0
Cc1cccc(NC(=O)c2cc(-c3cc(C)c(C)cc3O)n[nH]2)c1 | 14.1* | 0.1 | 12.1 | 8.5 | -4.7 | -4.6
CCOC(=O)/C(=N\O)C1=NC(C)(C)Cc2ccccc21 | -20.8 | 0.5 | -4.7 | 1.0 | -11.8 | -1.7
Cc1cc(C)n(-c2cccc(Cl)c2C#N)n1 | 0.0 | -3.8 | -18.9 | 2.5 | 0.0 | -4.8
O=C(O)c1cn(-c2ccc(F)cc2)c2cc(N3CCNCC3)c(F)cc2c1=O | 4.5 | . | . | . | 0.6 | 0.2
Cc1nc(NCC2CCCO2)c2nnn(Cc3c(F)cccc3Cl)c2n1 (stereo unspecified) | -0.6 | -1.5 | 5.8 | 3.5 | -11.2 | -0.8
CC1CCC(NC(=O)CCC(=O)N2CC(C)Oc3ccccc32)CC1 (stereo unspecified) | -1.8 | 1.4 | 1.8 | -6.9 | 1.3 | -4.1
O=C(Nc1ccc(Br)cc1)c1cccn1-c1ncc(C(F)(F)F)cc1Cl | 13.5* | 0.1 | -10.8 | -5.1 | 0.4 | -3.5
C[C@@H]1CN([C@H](C)CO)C(=O)c2cc(NC(=O)Nc3ccc(F)cc3)ccc2O[C@H]1CN(C)C(=O)Nc1ccc(C(F)(F)F)cc1 | 9.2 | . | . | . | -10.9 | 6.1
O=C(c1cc(S(=O)(=O)N2CCOCC2)ccc1Cl)N1CCc2ccccc2C1 | 2.5 | -2.5 | -7.3 | -3.7 | -2.6 | -2.4
Nc1c(S(=O)(=O)c2cccs2)c2nc3ccccc3nc2n1/N=C/c1cccc(O)c1 | 28.2* | 0.7 | -2.1 | 9.9 | 4.4 | 2.2
CC(=O)c1cccc(NS(=O)(=O)c2ccc(N/C=C/C(=O)c3ccc(F)cc3)cc2)c1 | 18.1* | -1.1 | 0.1 | 3.7 | -1.6 | 2.9
COc1cccc(/C=N/n2nnnc2N)c1OCC#N | 13.3* | -4.5 | -9.8 | 7.7 | -4.8 | 5.1
Cc1ccc(NC(=O)CSc2nc(N)c3c4c(sc3n2)CSC(C)(C)C4)cc1 | 23.6* | 2.5 | 10.4 | -1.8 | -8.7 | -1.1
O=C(Nc1ccc(Cl)c([N+](=O)[O-])c1)c1ccco1 | -3.4 | 0.4 | 11.6 | -3.9 | 4.6 | -0.3
CCOC(=O)/C(=N\Nc1ccccc1[N+](=O)[O-])c1csc(N)n1 | -2.3 | -3.0 | -8.9 | -18.5 | -1.2 | -4.5
O=C1C=C(c2ccc(C(=O)O)cc2)C[C@@H](c2ccc3c(c2)OCO3)C1 | 3.4 | . | 18.6 | . | -0.1 | -6.5
Cc1ccccc1C(=O)NC(CC(C)C)C(=O)N1CCN(c2ccccc2)CC1 (stereo unspecified) | -3.0 | -1.1 | -6.3 | 0.9 | -8.0 | -2.7
Cc1ccc(CN2C(=O)CCC2C(=O)NCCCN2CCC(C)CC2)cc1 (stereo unspecified) | 2.2 | . | . | . | -3.7 | 10.4
Cc1cc(C)nc(NC(=O)Cc2ccc(Br)cc2)n1 | 0.1 | -2.3 | 17.2 | 3.2 | -0.3 | 3.1
CCOc1cccc2sc(Nc3nc4ccc(NC(C)=O)cc4s3)nc12 | 26.1* | -3.9 | -6.9 | 6.2 | 3.1 | 9.2
Oc1ccc(Cl)cc1C1=NNC(c2ccc(Cl)cc2)C1 (stereo unspecified) | 11.5* | 3.6 | -6.7 | 4.6 | -4.5 | 8.4
O=C(O)CCCNC(=O)c1ccccn1 | -0.8 | 0.8 | -2.5 | 1.0 | -0.3 | -3.3
C=CCn1c(CNC(=O)c2cccs2)nnc1SCC(=O)c1ccc(Br)cc1 | 13.3* | 0.8 | 4.5 | 2.5 | -9.2 | 2.8
O=C(/C=C\c1ccco1)Nc1nc(-c2ccccc2)cs1 | -8.2 | 5.4 | 2.2 | -5.3 | 5.3 | 3.7

Bioassay records: PubChem, several laboratories
